Results published in PubChem BioAssay AID1851 (National Center for Advancing Translational Sciences (NCATS), 2009).
“And” between values parts separate entries of the source, which are not always exact repeats. Equal values may be shown once. Screen size: about 16,000 compounds; about 2,600 (16%) were called active. Roughly 20% stayed inconclusive and do not appear here. Calls come from the whole dose curve; as a rule, active = well fitted curve in the direction sought with a large enough effect; inconclusive = small, poorly fitted or top-dose-only effect, or effect the other way; inactive = no such curve, though single readings can be large or run the other way. Not all results are given here.

biological target: Cytochrome P450 2D6 (Homo sapiens) (UniProt P10635); test: Cytochrome panel assay with activity outcomes; conditions: recombinant CYP, pro-luciferin dealkylation, luminescence, p450-cyp2d6; series mostly up to 57.1 µM; activity, negative = inhibition: at the top concentration
Sequence (P10635 whole entry, looked up): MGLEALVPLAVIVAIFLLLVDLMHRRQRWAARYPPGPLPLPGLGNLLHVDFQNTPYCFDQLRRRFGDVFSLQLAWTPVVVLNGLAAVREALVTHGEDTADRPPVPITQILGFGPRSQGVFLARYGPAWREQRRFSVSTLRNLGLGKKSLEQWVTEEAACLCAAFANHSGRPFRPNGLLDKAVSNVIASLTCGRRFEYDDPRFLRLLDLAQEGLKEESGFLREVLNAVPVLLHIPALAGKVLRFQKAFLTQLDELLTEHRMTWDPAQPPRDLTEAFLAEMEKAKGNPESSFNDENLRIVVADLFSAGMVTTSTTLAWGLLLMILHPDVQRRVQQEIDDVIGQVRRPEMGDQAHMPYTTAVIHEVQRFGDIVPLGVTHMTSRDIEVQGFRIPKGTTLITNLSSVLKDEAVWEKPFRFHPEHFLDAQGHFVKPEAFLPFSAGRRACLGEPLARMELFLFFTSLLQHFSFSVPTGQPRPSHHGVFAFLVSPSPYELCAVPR
% is set by controls: 0 for no effect and ±100 for the full control effect.

activity, negative = inhibition, inactive:
c1ccc(-c2ccc(C3=Nn4c(Cn5nnc6ccccc65)nnc4SC3)cc2)cc1 -6.94%
COc1ccc(C(=O)NCS(=O)(=O)c2ccc(C)cc2)cc1 -15.2%
CCOC(=O)[C@]1(CC(=O)O)CCCC1=O -6.09% [at 11.4 µM]
COCn1c2ccccc2c2nnc(C(C)=O)nc21 -15.8% [at 11.4 µM] and -6.91% [at 11.4 µM]
Cc1ccc(C(CC(N)=O)c2ccco2)cc1 (stereo unspecified) 1.48%
CCOC(=O)C(C)n1cnc2c(oc3ccccc32)c1=O (stereo unspecified) -15.6%
COC(=O)C/C=C\[C@@H](C)[C@@H](/C=N\O[C@@H](C)c1cc(-c2c(C)cc(C)cc2C)no1)NS(=O)(=O)c1ccc(C)cc1 10.9% [at 11.4 µM]
Cc1ccc(NC(=S)NCCN2CCOCC2)cc1C -2.36%
CN(C)CN1C(=O)S/C(=C2/C(=O)N(CN(C)C)c3ccccc32)C1=O -3.13% [at 11.4 µM]
Cc1sc(NC(=O)C2CCCCC2C(=O)O)c(C(N)=O)c1C (stereo unspecified) -2.17%
COc1ncc2nc(-c3cc(F)cc(F)c3)c(=O)n(C3CC3)c2n1 -14.2%
Cc1ccccc1Cn1cc(NC(=O)CSc2nc3c(c(C(F)(F)F)n2)CCc2ccccc2-3)cn1 -12.6%
COc1ccc(Oc2nc3ccccc3nc2C(F)(F)F)cc1 -2.66%
CCS(=O)(=O)N1CCC(C(=O)NCc2cccnc2)CC1 -6.02%
Cc1cccc(N(NC(=O)C(C)(C)O)C(=O)c2ccccc2)c1 3.13%
Cc1ccc(NC(=O)c2cc(N3C(=O)C4CC=CCC4C3=O)ccc2N2CCOCC2)cc1Cl (stereo unspecified) -12.8%
C=C1C(=O)O[C@@H]2[C@@H]1CC/C(C)=C\CC[C@@]1(C)O[C@H]21 -0.667% [at 25.6 µM]
Cc1ccccc1-c1ccc2ncnc(N3CCN(C)CC3)c2c1 -18.4%
CCOC(=O)c1cc2c(ccn2C)n1CC(=O)N1CCCC(C)C1 (stereo unspecified) -27.7%
Cc1ccc(C(=O)NC(=S)Nc2ccc3c(c2)OCCO3)c(C)c1 17%
CON1C(=O)C(=O)N(OC)C2CCCCC21 (stereo unspecified) -4.56%
Cc1cccc(CSc2cccc3cccnc23)c1 -23.8%
COc1cccc(Cn2c(=O)c(-c3cc(F)cc(F)c3)nc3cnc(N(C)C)nc32)c1 -5.29%
CN(C)c1ccc(/C=C2/C(=O)N(c3ccc([N+](=O)[O-])cc3)N=C2N2CCOCC2)cc1 -29.5%
COc1ccc2[nH]c(C(=O)c3ccccc3)cc2c1 -0.111%
C=CCSC1=Nc2sccc2C2=NC(=O)CN12 11.2%
COc1cc2c(cc1NC(=O)c1cc(-c3cccnc3)nc3ccc(C)cc13)oc1ccccc12 -6.75%
COc1ccccc1CC(=O)Nc1cc2oc3ccccc3c2cc1OC -1.92%
COCCn1c(=O)c(-c2ccc(OC)cc2)nc2cnc(Nc3cccc(OC)c3)nc21 -1.21%
CCOc1cc(NC(=O)C2CCCCC2)c(OCC)cc1NC(=O)c1ccco1 -7.01%
Clc1ccc(SCc2cc(-c3ccccc3)no2)cc1 -0.406%
O=C(Nc1ccccc1)c1cc(-c2ccccc2Cl)no1 -4.64%
COc1ccc(NC(=O)c2cc(-c3ccccc3Cl)no2)cc1 -0.131%
Cn1c(CNS(=O)(=O)c2ccc(Cl)cc2)n[nH]c1=S 1.81%
COc1ccc([C@@H]2CC(=O)c3c(O)cc(O[C@H]4O[C@@H](CO[C@H]5O[C@@H](C)[C@@H](O)[C@@H](O)[C@@H]5O)[C@@H](O)[C@@H](O)[C@@H]4O)cc3O2)cc1O 9.79% [at 25.6 µM]
COc1cc(Cl)c(C)cc1NC(=O)CNC(=O)Cn1cnc2ccccc2c1=O -4.76%
Cc1nc2c([nH]1)c(=O)n(C)c(=O)n2Cc1ccco1 -5.02%
Cc1ccc(S(=O)(=O)c2nc(S(=O)(=O)c3ccc(C)cc3)c(NCc3ccco3)s2)cc1 -10.8%
Cc1onc(-c2ccccc2Cl)c1C(=O)NCC(=O)O 1.38%
O=c1c(-c2cccs2)nc2cnc(Oc3ccccc3)nc2n1Cc1cccs1 1.93%
NC(=O)CNC(=O)[C@@H]1CC2(CC(c3ccc(Cl)cc3)=NO2)CN1C(=O)c1ccccc1 (stereo partly specified) -26.6%
COc1ccc(S(=O)(=O)N2CCCCCC2)cc1N(C)S(=O)(=O)c1ccc(Cl)cc1 -14.7%

AC50, active:
COc1cccc(Cn2nnc3c(=O)[nH]c(C4CCCN(C(=O)c5ccccc5Cl)C4)nc32)c1 (stereo unspecified) 15.8 µM
CN(C)C(=C(C#N)C#N)N1CCN(c2ccc(Cl)c(Cl)c2)CC1 1.12 µM
CCC(Sc1nc(=O)cc(N)n1CCc1ccccc1)C(=O)Nc1ccccc1C#N (stereo unspecified) 15.8 µM
O=C(Nc1ccccc1)N[C@H]1C[C@H](C(=O)O)Nc2cc(Cl)cc(Cl)c21 12.6 µM
O=C(Nc1nc2ccccc2n1CCN1CCCCC1)C1CCCCC1 4.47 µM
Cc1noc(C)c1C(=O)N1CCC2(CCCN(C(c3ccccc3)c3ccccc3)C2)CC1 2 µM
O=C1CC2(CCCC2)CC(=O)N1CCNC[C@H]1COc2ccccc2O1 0.126 µM
c1ccc(SCc2nc3ccccc3[nH]2)cc1 10 µM
COC(=O)N1CCC[C@@]2(CCN(C(=O)Nc3cccc(F)c3)C2)C1 10 µM
